The record followed here is ChEMBL document CHEMBL4513216, “Probing the Open Global Health Chemical Diversity Library for Multistage-Active Starting Points for Next-Generation Antimalarials” (ACS Infect Dis, 2020).

The campaign covered roughly 69,000 compounds. About 8,600 (12%) showed an effect of 50% or more. The list comes from a sample in which strong results are over-represented; it also holds similar structures and randomly drawn compounds.

In the assay the test system is Plasmodium berghei. The assay is described as follows: Screen against P. berghei liver stage (PbLuc), transformed with Luciferase, at 10uM. The assay is classed as functional, HepG2. The following applies: tested at 10 uM.
For `CN(C)c1ccc(NC(=O)NCc2ccccn2)cn1`, the INHIBITION was 13.9%. Regarding `CCOCCC(=O)N1C[C@@H]2CC[C@H]1CN(c1ncccn1)C2`, the INHIBITION is listed as 43.2%. On to `Cc1ccc(C(NCC(=O)N2CCNC(=O)C2)c2ccccc2)cc1` (centres undefined), for which the INHIBITION is reported as 29.4%. `CC(C)N1CCOCC2(CCCN(C(=O)CCc3cccnc3)C2)C1` (centres undefined): the INHIBITION is 35.4%. Turning to `CCOc1ccc2nc(CN3CCC(CNC(C)=O)C3)ccc2c1` (centres undefined), the INHIBITION worked out at 51.5%. In the case of `c1cnc2c(c1)cc([C@@H]1CCCO1)n2CCN1CCOCC1`, the INHIBITION was 0.301%. The same measure for `Cn1ccnc1CNCCNc1ncc(Cl)cc1Cl`: 1.51%; for `CN(C)Cc1nnc(C2CCN(c3ncccn3)CC2)n1C1CC1`: -12.1%.

On to `CN(C)C(=O)c1cccc(Nc2cnn(C)c2)c1`, for which the INHIBITION amounted to 33.5%. Take `CC(C)c1cc(NC(=O)CNC2CCc3ncnn3C2)on1` (centres undefined): the INHIBITION was 65.3%. Regarding `CCc1nnc(NC(=O)Cc2c(C)nc(C)[nH]c2=O)s1`, the INHIBITION was determined as 13.75%.

As for `O=C1CCC2(CCN(CC[C@@H](O)c3ccccc3)CC2)CN1CC1CC1`, the INHIBITION was -51.7%. On to `COCCc1noc(CN(C)c2nc(C)cc(C)n2)n1`, for which the INHIBITION is recorded as 47.6%. As to `Cc1cccc(OCCC(=O)NC(C)c2nnc3n2CCC3)c1` (centres undefined), the INHIBITION is on record as 26.4%. `CCN1CCC2(CN(C(=O)N(C)C)CC23CCN(CC2CC2)CC3)C1=O` (centres undefined): the INHIBITION is on record as -38.1%. Take `Cc1nnc([C@@H]2CC[C@@H]3[C@@H](CCN3S(=O)(=O)c3cccnc3)O2)o1`: the INHIBITION is given as 14.2%. In the case of `O=C(N[C@@H]1CCN(c2nccc3ccccc23)C[C@H]1O)c1cnccn1`, the INHIBITION came to 5.78%. Consider `CNC(=O)C1(CCCc2ccccn2)CN(Cc2nccn2C)C1`, for which the INHIBITION is given as -40.1%.

For `CC(C)CN1CC2(CCN(C(=O)C(O)c3ccccc3Cl)CC2)CC1=O` (centres undefined), the INHIBITION is 6.88%. As for `CCc1ccccc1-c1cc(OC)nc(N)n1`, the INHIBITION worked out at 35%. With `Cc1cccc(CN2CCC(n3cc(CCO)nn3)CC2)c1C`, the INHIBITION was 53.3%. As for `O=C(COC1CCCC1)NCCCn1nc2ccccn2c1=O`, the INHIBITION is -24.6%. Take `COc1ccccc1OC1CCN(C(=O)c2cccc(O)c2C)CC1`: the INHIBITION is listed as 19.3%.

In the case of `CN(C)c1cc(C2CCCN2C(=O)c2noc3c2CCCC3)ccn1` (centres undefined), the INHIBITION came to -13.2%.

With `c1cncc(COCc2nnc3n2CCN(CC2CC2)C3)c1`, the INHIBITION stood at -15.7%.

Turning to `COCCn1ccc2cc(NC(C)=O)ccc21`, the INHIBITION is given as 18.2%. The same measure for `Cc1nccn1CC(=O)N1CC(Cc2nccc3ccn(C)c23)C1`: 34%; for `Cc1nc(N(C)CCN(C)C)c2cnn(C)c2n1`: 29.2%. As for `CNC(=O)CN1CC[C@H]2CN(C(=O)c3cccc(C)c3)C[C@H]2C1`, the INHIBITION worked out at 8.52%. As for `Cc1ccc(CN2C[C@H](OCCN(C)C)[C@H]3COC[C@H]32)o1`, the INHIBITION was determined as 14.6%.

Regarding `CCCNC(=O)NC(C)c1ccccn1` (centres undefined), the INHIBITION is recorded as 21.2%. On to `CS(=O)(=O)NCc1ncn2c1CN(Cc1cccs1)CCC2`, for which the INHIBITION came out at -17.9%.

For `CCc1ccc2c(c1)C(CCNC(=O)Cc1ccc(F)cc1)C(=O)N2` (centres undefined), the INHIBITION is 53.6%. For the compound `CCc1noc(CN(CCS(C)(=O)=O)C(C)(C)C)n1`, the INHIBITION was determined as -37.1%. Regarding `CN1CCC2(CC1)CN(CC1CC1)CC21CCNC1=O` (centres undefined), the INHIBITION was 22.3%. For `Cc1nc(C)n(C2CCCN(C(=O)CCOCC(C)C)C2)n1` (centres undefined), the INHIBITION is on record as 7.27%. For the compound `O=C(NCCCN1CCOCC1)c1cc(-c2ccccc2)[nH]n1`, the INHIBITION was found to be -14.3%. The same measure for `CN(C(=O)Cc1coc(-c2ccccc2)n1)C1(C#N)CCC1`: 78.3%; for `O=C(CC1[C@H]2CN(c3ncccn3)C[C@@H]12)Nc1cccnc1` (some centres undefined): 13.7%; for `Cc1cc(-c2cnn(CCNC(=O)c3cccnc3)c2C2CC2)on1`: 38.7%. The same measure for `Cc1ccc(CN2CCN(c3nc4c(s3)c(C)nn4C)C(C)C2=O)cc1` (centres undefined): 78%; for `Cc1[nH]c(=O)[nH]c(=O)c1CN1CCCC(CCc2ccc(F)c(F)c2)C1` (centres undefined): 4.48%; for `CN(CC1CCCCO1)S(=O)(=O)c1cccc(C(=O)N2CCOCC2)c1` (centres undefined): 1.19%. As for `Cn1cccc1C(=O)N1CCC2(CCCN2Cc2ccccc2)CC1`, the INHIBITION is given as 45.3%. Turning to `O=C([C@H]1CCCO1)N1CCc2ncc(CN3CCOCC3)n2CC1`, the INHIBITION came to 22.9%.

`O=C([C@H]1COC[C@H]2CN(C3CCCC3)C[C@H]21)N1CCCCO1`: the INHIBITION is listed as 5.65%. With `Cc1cnn(C2CN(CC(O)Cn3cccn3)C2)c1` (centres undefined), the INHIBITION is listed as 36.6%. For `Cn1ccnc1CN1CCN(c2ccc(C#N)cc2F)CC1`, the INHIBITION amounted to 53.3%. The same measure for `O=C(c1ccoc1)N1CC[C@@H]2[C@H]1CCC(=O)N2c1ccccc1`: 43.2%; for `c1cncc(CN2CCCC(c3nnc(-c4cnccn4)o3)C2)c1` (centres undefined): -22.6%; for `O=C(Nc1cccc(CN2CCOC2=O)c1)N1CCCC1`: 53.8%. `CC(OCC1CC1)C(=O)Nc1ncccc1I` (centres undefined): the INHIBITION is on record as 50.4%.

As to `CNS(=O)(=O)CCn1cc(-c2cc3c(cc2OC)CCC3)nn1`, the INHIBITION is given as 37.3%. `Cc1cn(Cc2ccc(F)c(F)c2)nc1N`: the INHIBITION is recorded as 70.8%. Under `Cc1ccc(-n2cc(C(=O)NCC(C)Cn3cccn3)nn2)cc1` (centres undefined) stands 27.6%. On to `COCCN1CCC2(COCc3cnc(N4CCOCC4)nc32)C1` (centres undefined), for which the INHIBITION was 52.3%. In the case of `COCC1CCN(C(=O)c2cn(Cc3ccccc3F)nn2)CC1`, the INHIBITION is reported as 14.2%. Under `CC(C)Cc1nc(CN(C)CCOc2ccccc2F)no1` stands 34.7%; under `Cc1ccsc1C(=O)NCc1cccnc1N(C)CCc1ccccn1`, 9.91%; under `COc1cc(F)ccc1-c1cc(N)ccn1`, 49.6%. With `CSCCC(=O)N1CC[C@@H](N2CCN(c3ccccc3F)CC2)[C@H](O)C1`, the INHIBITION was 48.9%. With `Cc1noc(C)c1C(=O)Nc1ccc2ncn(CC(C)C)c(=O)c2c1`, the INHIBITION amounted to 29.9%.

As to `CCn1ncc2c1CCCC2NCc1ccc(OC)cc1OC` (centres undefined), the INHIBITION was found to be 42%. For `CCC(CO)NCc1ccc(-c2ccc(Br)cc2)o1` (centres undefined), the INHIBITION was -11.6%. As for `c1ccc2nc(N3CCCC3c3nnc4n3CCCCC4)cnc2c1` (centres undefined), the INHIBITION is reported as 42.8%.

As to `CCNc1cc2c(nn1)CCN(C(=O)Cc1c(C)nn(C)c1C)C2`, the INHIBITION was 15.5%. In the case of `COc1ccc(C)cc1C(=O)NC(CC(=O)O)c1cccs1` (centres undefined), the INHIBITION turned out to be 52.3%.

For the compound `CC(=O)Nc1ccc(Oc2cc(C)nc(C3CCCNC3)c2)cc1` (centres undefined), the INHIBITION is 14.355%. For the compound `Cc1ccc(NC(=O)NCC(c2cnn(C)c2)N(C)C)c(C)c1` (centres undefined), the INHIBITION amounted to 57.7%.
